# Screens from PubChem BioAssay.
# Only a selection was taken, and hits are over-represented in it overall.
# ST2 IL33 inh: IL1RL1 inhibition; Q01638; AlphaLISA ST2-Fc/biotin-IL-33 interaction, 1 h; inhibition, % for hits at 17 µM; 78,000 tested, 2.3% active; AID 1259354; in the data active = inhibition above about 30%
# Target sequence (Q01638 whole entry, looked up): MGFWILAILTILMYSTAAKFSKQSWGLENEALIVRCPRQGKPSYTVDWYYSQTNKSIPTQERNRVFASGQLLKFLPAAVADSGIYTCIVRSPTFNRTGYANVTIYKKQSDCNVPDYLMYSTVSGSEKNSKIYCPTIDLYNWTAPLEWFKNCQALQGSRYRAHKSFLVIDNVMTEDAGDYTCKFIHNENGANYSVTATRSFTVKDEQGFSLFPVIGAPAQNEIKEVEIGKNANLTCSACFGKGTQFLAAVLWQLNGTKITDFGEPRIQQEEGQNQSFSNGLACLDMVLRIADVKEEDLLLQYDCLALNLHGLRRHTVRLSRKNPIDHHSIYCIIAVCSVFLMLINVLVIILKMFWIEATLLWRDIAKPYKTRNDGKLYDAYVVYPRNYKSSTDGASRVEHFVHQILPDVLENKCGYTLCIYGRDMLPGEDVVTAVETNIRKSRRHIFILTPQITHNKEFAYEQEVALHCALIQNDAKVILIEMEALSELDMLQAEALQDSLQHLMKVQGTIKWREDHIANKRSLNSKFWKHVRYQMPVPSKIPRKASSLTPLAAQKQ
# Numbers without * were called inactive; i = inactive; ! = not confirmed by another sample.
SMILES,ST2 IL33 inh
CCn1cc(C(=O)N2CCCCCC2)c(=O)c2cc(S(=O)(=O)N3CCC(C)CC3)ccc21,i
COc1ccccc1C(CC(=O)O)c1ccc2c(c1)OCO2 (stereo not given),i
Cc1cccc(-c2noc([C@@H]3C[C@@H](O)CN3Cc3cccs3)n2)c1,i
COc1ccc(C=NC23CC4CC(CC(C4)C2)C3)cc1OC,i
O=C(O)CCC(=O)N1CCc2cc(S(=O)(=O)Nc3ccccc3F)ccc21,i
CC1=C[C@@H](CNC(=O)c2ccco2)[C@H](C(C)C)C[C@H]1CC(=O)NCc1ccc(F)cc1,i
COc1ccc2c(=O)c(-c3ccccc3C)c(C(F)(F)F)oc2c1,75.0%*
CC(C)Oc1ccc(C(O)=C2C(=O)C(=O)N(c3nccs3)C2c2ccc([N+](=O)[O-])cc2)cc1 (stereo not given),35.0%*
COc1ccc(S(=O)(=O)N2CCN(C(=O)c3cccc([N+](=O)[O-])c3)CC2)cc1,i
Clc1ccc(OC2=C(c3ccccc3)N3CCN=C3S2)cc1,45.0%*
O=C(Nc1ccc(Br)cc1F)C1c2ccccc2Oc2ccccc21,i
N/C(=N/OC(=O)CCCOc1ccc(Cl)cc1Cl)c1nonc1N,i
CCc1nnc(NC(=O)CSc2n[nH]c(CC(C)C)n2)s1,i
O=C(CC(c1ccccc1)c1ccccc1)Nc1ccc(S(=O)(=O)Nc2ncccn2)cc1,i
Cc1nonc1OCC(C)(COc1nonc1C)Nc1ccc([N+](=O)[O-])cc1[N+](=O)[O-],40.0%*
COc1ccc(-n2c(N)c(C#N)c3nc4ccccc4nc32)c(OC)c1,32.0%*
CCN(CC1CCCO1)C(=O)C1CCCN(c2nc(C)c3ccc(OC)cc3n2)C1 (stereo not given),i
COc1ccc(-c2csc(/C(C#N)=C/c3ccccc3OC)n2)cc1,40.0%*
Cn1cc(C(=O)NCCCN2CCOCC2)c2c3ccccc3n(C)c2c1=O,i
CCN(CC)CCCOc1ccc(C)cc1,i
CCc1nc(C)sc1CN1CC(C(=O)O)CC1=O (stereo not given),i
CCOC(=O)CSc1nc2c(c(=O)n1-c1ccc(C)cc1)SCC2,i
CS(=O)(=O)N(CC(=O)N1CCC(Cc2ccccc2)CC1)c1ccccc1F,i
CC(=O)c1ccc(NC(=O)c2cc3cc(Br)ccc3oc2=O)cc1,39.0%*
COc1ccc(-c2cc(C(=O)Nc3sc4c(c3C#N)CCCC4)no2)cc1OC,i
SMILES,ST2 IL33 inh
Cc1cccc(Cn2c(CNS(=O)(=O)c3ccc(C(C)(C)C)cc3)nc3cccnc32)c1,i
Cc1ccc2nc(-c3ccc(C)o3)c(Nc3ccccc3)n2c1,i
CCCNC(=O)NC(=O)c1c(Cl)nc(C)c(Cl)c1C,i
CN(CCCNC(=O)C1CCCN1c1nnc(N2CCCC2=O)s1)c1ccccc1 (stereo not given),i
O=C(Nc1ccccc1Cl)c1ccccc1[N+](=O)[O-],i
COc1ccc2oc(=O)c(NC(=O)/C=C/c3ccccc3)cc2c1,i
O=C(c1cc(-c2ccc3c(c2)OCO3)on1)N1CCCC1,i
COc1ccc(C)cc1NC(=O)CNC(=O)c1cn(-c2ccccc2OC)c(=O)c2ccccc12,i
CCC(=O)Nc1c(C)ccc2nsnc12,i
Cc1ccc(NC(C)(C)C(=O)N2CCC(CN)C2)cc1 (stereo not given),i
O=C1c2ccccc2C(=O)[C@H]2C3c4ccccc4C(c4ccccc43)[C@@H]12,32.0%*
Cc1ccc(-n2c(SC(C)c3ccccc3)nc3c(c2=O)SCC3)cc1 (stereo not given),31.0%*!
c1cnc(-c2cc(NC3CCNCC3)nc3[nH]ccc23)nc1,41.0%*
COc1ccc(/C=C2/OC(=O)c3c2cc(C)[nH]c3=O)cc1OC,i
COc1cccc(/C=C2\SC(N3CCN(C)CC3)=NC2=O)c1OC,i
CC1CCc2sc(NC(=O)c3sc4ccccc4c3Cl)c(C(N)=O)c2C1 (stereo not given),i
CN(CCc1ccccn1)[C@H]1[C@@H]2OC[C@@H](O2)[C@@H](NC(=O)Nc2ccccc2)[C@@H]1O,i
Cc1ccccc1-n1nc([N+](=O)[O-])c(=NCc2ccc3c(c2)OCO3)n1O,i
COc1ccc2cc(S(=O)(=O)N3CCN(C)CC3)ccc2c1,i
CCc1ccc(NC(=O)c2noc3c2CC(C(C)(C)C)CC3)cc1 (stereo not given),53.0%*
COC(=O)[C@@H]1CCCN1Cc1cnc2c(-c3ccccc3)cnn2c1,i
COc1cc2c(cc1OC)C(C(=O)NCCN(C)C)C(c1ccccc1F)N(C)C2=O (stereo not given),32.0%*
C=CCOC(=O)C1=C(C)N=C2SCCC(=O)N2C1c1ccc(OCC)c(OC)c1 (stereo not given),i
O=C(CCn1cnnn1)NC1CCCc2nc(-c3ccccc3)ncc21 (stereo not given),i
COC(=O)c1nc2n(n1)C(c1ccc(F)cc1)C(C(=O)OC1CCCCC1)=C(C)N2 (stereo not given),i
SMILES,ST2 IL33 inh
COc1ccc(-n2cc3c([N+](=O)[O-])cc([N+](=O)[O-])cc3n2)cc1,i
Cc1cc(N2CCCCC2)nc(N2CCN(S(=O)(=O)c3ccccc3Cl)CC2)n1,i
CC(=O)NC(=O)c1cc2cc(Cl)cc(Cl)c2oc1=Nc1cccc(C#N)c1,i
O=C(Cn1c(=O)[nH]c2ccsc2c1=O)Nc1ccccc1,i
CCSc1nc2c(cc1C#N)CCCC2,i
CN1CCC(Cc2noc(-c3ccc(-c4ccn[nH]4)cc3)n2)CC1,i
CCn1c(CCCNC(=O)C(C)(C)C)nc2ccccc21,i
O=C(NCc1ccccc1)c1ccccc1-c1nc2ccccc2[nH]1,i
O=[N+]([O-])c1ccc2nn(-c3ccccc3)nc2c1,i
COc1ccc(N2CN=c3s/c(=C\c4cccc([N+](=O)[O-])c4)c(=O)n3C2)cc1,33.0%*
CCCCNC(=O)CCC1N=C2c3ccccc3N=C(SCc3ccccc3F)N2C1=O (stereo not given),i
CCOc1ccc(/C=C2\N=C(c3ccc(Br)cc3)OC2=O)cc1,i
COc1ccc(Cc2nnc(NC(=O)NCc3ccccn3)s2)cc1OC,i
N#CC1=C(N)Oc2cc(N)ccc2C1c1cccc(I)c1 (stereo not given),i
O=C(/C=C/c1ccc(O)c2c1C(C(=O)O[C@H](Cc1ccc(O)c(O)c1)C(=O)O)C(c1ccc(O)c(O)c1)O2)O[C@H](Cc1ccc(O)c(O)c1)C(=O)O (stereo not given in full),i
CCOc1cccc(C(Nc2ccccn2)c2ccc3ccc(C)nc3c2O)c1O (stereo not given),i
O=C(CCS(=O)(=O)c1cccs1)Nc1ccc(C(=O)Nc2nccs2)cc1,i
CC1=C(C#N)C(c2cccc(Cl)c2Cl)C2=C(CC(C)(C)CC2=O)N1 (stereo not given),i
CCCCN(CCCC)S(=O)(=O)c1cccc2nonc12,31.0%*
COc1ccc(/C=C/C(=O)Nc2ccccc2C(=O)O)cc1OC,i
COc1cccc(N2CCC(N3CCCC(N4CCN(c5ccccc5C)CC4)C3)CC2)c1 (stereo not given),i
CCCN(CCC)CCNS(=O)(=O)c1ccc(OCC)c2ncccc12,i
N#C/C(=C\Nc1ccc(F)cc1)c1nc(-c2cc3cc(Br)ccc3oc2=O)cs1,i
O=C(CCn1cncn1)N(CC#Cc1ccccc1)C1CCCC1,i
